Where “and” joins values, the source holds several entries; their conditions need not be identical. Equal values may be shown once. Out of some 71,000 compounds screened, about 1,400 (2%) were called active. Inconclusive results (about 3%) are left out. Calls follow the shape of the dose curve; as a rule, active = well fitted curve in the direction sought with a large enough effect; inconclusive = small, poorly fitted or top-dose-only effect; inactive = no such curve, though single readings can be large or run the other way. Many of the other results were omitted from the sample, so actives are more common in it than they were. Some compounds were tested as several samples or in several runs, with calls that do not always agree.
molecular target: Microtubule-associated protein tau (Homo sapiens) (UniProt P10636); test: qHTS Assay for Tau Filament Binding; details: recombinant tau filaments, thioflavin S fluorescence, 15 h; series mostly up to 57.1 µM; activity change, negative = inhibition: at the top concentration;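 also: actives lower thioflavin S fluorescence by blocking filaments or displacing dye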
Sequence (P10636 whole entry, looked up): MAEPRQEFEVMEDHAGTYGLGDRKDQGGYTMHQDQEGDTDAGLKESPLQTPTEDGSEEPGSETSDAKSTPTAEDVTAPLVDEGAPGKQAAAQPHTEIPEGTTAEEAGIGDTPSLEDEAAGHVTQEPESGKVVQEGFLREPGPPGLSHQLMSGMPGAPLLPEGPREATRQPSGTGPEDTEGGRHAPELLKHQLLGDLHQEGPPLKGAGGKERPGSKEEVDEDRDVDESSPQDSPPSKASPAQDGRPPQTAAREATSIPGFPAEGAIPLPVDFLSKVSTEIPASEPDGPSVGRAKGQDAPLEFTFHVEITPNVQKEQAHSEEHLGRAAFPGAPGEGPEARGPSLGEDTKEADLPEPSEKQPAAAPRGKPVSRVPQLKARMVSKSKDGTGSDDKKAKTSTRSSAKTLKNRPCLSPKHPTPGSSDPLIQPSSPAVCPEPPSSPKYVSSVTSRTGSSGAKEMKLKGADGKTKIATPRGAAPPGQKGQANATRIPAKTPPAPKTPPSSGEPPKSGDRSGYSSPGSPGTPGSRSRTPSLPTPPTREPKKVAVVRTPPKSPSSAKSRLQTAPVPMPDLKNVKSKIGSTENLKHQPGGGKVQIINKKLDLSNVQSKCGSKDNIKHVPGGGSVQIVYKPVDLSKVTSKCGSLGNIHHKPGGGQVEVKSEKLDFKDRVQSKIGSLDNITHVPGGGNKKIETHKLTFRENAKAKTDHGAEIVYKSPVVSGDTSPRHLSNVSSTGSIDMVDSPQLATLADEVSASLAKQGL
Source text: NIH Molecular Libraries Screening Centers Network [MLSCN]
NIH Chemical Genomics Center [NCGC]
Assay Provider: Jeffrey A. Kuret, Ohio State University
Tau monomers form filaments in vitro in the presence of anionic detergents or fatty acids. The dye Thioflavine S (ThS) binds to tau filaments and upon binding, increases in fluorescence several fold. Small molecules that displace ThS binding or prevent filament binding are identified by a reduction in ThS fluorescence. This assay used histidine-tagged, recombinant human tau protein containing the products of exons 2, 3, and 10 that was provided by Jeff Kuret, Ohio State University. To form filaments, 1 uM tau was incubated with 30 uM sodium octadecylsulfate (ODS) in reagent buffer (10 uM thioflavine S, 5 mM 1,4-dithioerythreitol (DTT), 100 mM sodium chloride, 10 mM HEPES pH 7.4) for 15 hrs at 37 C.
NCGC Assay Protocol Summary:
Assay Steps. Two uL/well of 2 uM tau in reagent buffer (10 uM thioflavine S, 5 mM DTT, 100 mM sodium chloride, 10 mM HEPES pH 7.4) was dispensed into solid black 1536-well plates. Twenty-three nL compound was transferred to the assay plate after which 2 uL/well of 60 uM ODS in reagent buffer was dispensed for a final assay volume of 4 uL /well. Following 15 hours of incubation at 37 C, fluorescence was detected by an Envision (Perkin Elmer) using 450/8 nm excitation and 510/23 nm emission.
Keywords: NIH Roadmap, MLSCN, MLI, MLSMR, qHTS, NCGC, Alzheimer's disease, Neurofibrillary lesions, tau, tubulin assembly, microtubule stability, cytoskeletal integrity, fibrillization, thioflavin dyes, Amyloidgenic
% is scaled to controls: 0 for no effect and ±100 for the full control effect; potency is read from the fitted curve at half-maximal effect.

**Q.** Fc1ccc(C(OCCN2CCN(C/C=C\c3ccccc3)CC2)c2ccc(F)cc2)cc1 was tested. Which Potency did it give?
**A.** 12.6 µM (active)

**Q.** Which “activity change, negative = inhibition” value does the source give for CC(C)(Cc1c[nH]c2ccc(Cl)cc12)NCCOc1ccccc1OCC1CC1 here?
**A.** 49.6% (inactive)

**Q.** For CC[C@@](O)(C(=O)O)c1cc2n(c(=O)c1CO)Cc1cc3ccccc3nc1-2, which activity change, negative = inhibition is on record?
**A.** 6.4% [at 11.4 µM] (inactive)

**Q.** How did the “activity change, negative = inhibition” value turn out when CCCCC#N was run?
**A.** 1.9% (inactive)

**Q.** For CN1CCN(C(=O)O[C@@H]2c3nccnc3C(=O)N2c2ccc(Cl)cn2)CC1, which Potency is on record?
**A.** inactive

**Q.** How did the “activity change, negative = inhibition” value turn out when c1ccc(CN2CC[C@@]3(CCCNC3)C2)cc1 was run?
**A.** 8.4% (inactive)

**Q.** Which “activity change, negative = inhibition” value does the source give for CC(C)(C)C(O)(CCc1ccc(Cl)cc1)Cn1cncn1 (stereo not given) here?
**A.** -11.7% [at 57.1 µM, filaments grown with octadecylsulfate alongside compound] (inactive)

**Q.** With Nc1ccc([N+](=O)[O-])cc1 as the molecule, how does the “activity change, negative = inhibition” value read?
**A.** 2.8% (inactive)

**Q.** With ClC(Cl)=C(Cl)C(Cl)=C(Cl)Cl as the molecule, how does the “activity change, negative = inhibition” value read?
**A.** -4.5% (inactive)

**Q.** For c1ccc(N2CC[C@@]3(CCCNC3)C2)nc1, which “activity change, negative = inhibition” value is on record?
**A.** 1.4% (inactive)

**Q.** Nc1ccc(Cc2ccc(N)c(Cl)c2)cc1Cl was tested. Which “activity change, negative = inhibition” value did it give?
**A.** -16.2% (inactive)

**Q.** How did the Potency turn out when c1ccc2c(c1)[I+]c1ccccc1-2 was run?
**A.** inactive and 39.8 µM (active)

**Q.** C=CC#N was tested. Which “activity change, negative = inhibition” value did it give?
**A.** -14.1% (inactive)

**Q.** For CCNC[C@H](O)c1cccc(O)c1, which “activity change, negative = inhibition” value is on record?
**A.** 4.3% [at 25.6 µM] (inactive)

**Q.** With N#CCCCl as the molecule, how does the Potency read?
**A.** inactive

**Q.** O=C(Nc1cccc(F)c1)N1CC[C@@]2(CCCN(C(=O)Oc3ccccc3)C2)C1 was tested. Which “activity change, negative = inhibition” value did it give?
**A.** 4.7% (inactive)

**Q.** How did the “activity change, negative = inhibition” value turn out when ClCCBr was run?
**A.** -12.3% (inactive)

**Q.** With Clc1ccccc1 as the molecule, how does the “activity change, negative = inhibition” value read?
**A.** 60.1% (inactive)

**Q.** With CC(=O)c1c(O)c(C)c(O)c(Cc2c(O)c3c(c(C(=O)/C=C\c4ccccc4)c2O)OC(C)(C)C=C3)c1O as the molecule, how does the Potency read?
**A.** 15.8 µM (active) and 25.1 µM (active)

**Q.** With CC(Cl)Cl as the molecule, how does the “activity change, negative = inhibition” value read?
**A.** -2.3% (inactive)

**Q.** How did the “activity change, negative = inhibition” value turn out when Clc1cccc(Cl)c1Cl was run?
**A.** 2.2% (inactive)

**Q.** For CC(C)CC(C)Nc1ccc(Nc2ccccc2)cc1 (stereo not given), which Potency is on record?
**A.** 15.8 µM (active)

**Q.** Which “activity change, negative = inhibition” value does the source give for Cc1cc(-c2ccc(N)c(C)c2)ccc1N here?
**A.** -17.3% (inactive)

**Q.** With O=C1C2(Cl)C3(Cl)C4(Cl)C(Cl)(Cl)C5(Cl)C3(Cl)C1(Cl)C5(Cl)C24Cl (stereo not given) as the molecule, how does the Potency read?
**A.** inactive and 15.8 µM (active)

**Q.** How did the Potency turn out when C[C@]12CC[C@H](O)C[C@@H]1CC[C@H]1[C@H]2CC[C@]2(C)C(=O)CC[C@@H]12 was run?
**A.** inactive

Source: PubChem BioAssay AID596 (National Center for Advancing Translational Sciences (NCATS), 2007)
